# Measurements reported in PubChem BioAssay (Tox21).
# Records with an inconclusive call do not appear. Unmarked numbers belong to inactive results. Calls come from the whole dose curve; as a rule, active = well fitted curve in the direction sought with a large enough effect in the signal ratio in the repeat runs (not every such curve was filed as active); inconclusive = weak or mixed curves, or a change in a side signal; inactive = no such curve, though single readings can be large or run the other way; the % refers to the signal ratio.
# Test: qHTS assay to identify small molecule agonists of the NFkB signaling pathway (AID 1159509)
# Settings: NFkB-bla ME-180 cells, beta-lactamase FRET ratio, 5 h; series mostly up to 61 µM; activation: at the top concentration
# In short: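 ME-180 NFkB-bla, 2,000 cells/well, overnight plating; cpd pinned in DMSO, 5 h 37 C; B/G FRET substrate 1.5 h RT; ex 405, em 460/530 nm.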
# % is set by controls: 0 for no effect and ±100 for the full control effect.
row,Compound,activation
1,Cc1ccc(NC=O)c(C)c1,-0.442%
2,CC(CN=Cc1ccccc1O)N=Cc1ccccc1O (centres undefined),-0.679%
3,CCC(C)CCCC(C)(C)O (centres undefined),0.532%
4,CO[C@@H]1[C@@H](O[C@@H]2O[C@H](C)[C@@H](O[C@H]3C[C@@](C)(O)[C@@H](O)[C@H](C)O3)[C@H](N(C)C)[C@H]2O)[C@@H](CC=O)C[C@@H](C)[C@@H](O[C@@H]2CC[C@H](N(C)C)[C@@H](C)O2)/C=C/C=C/C[C@@H](C)OC(=O)C[C@H]1OC(C)=O,-0.108%
5,CC(=O)Nc1ccccc1O,-0.874%
6,CCCCOC(=O)C(C)Oc1ccc(Oc2ccc(C(F)(F)F)cn2)cc1 (centres undefined),-0.203%
7,C=CC(O)CCCCC (centres undefined),-0.0785%
8,CC(=O)OCC(=O)[C@@]1(O)CC[C@H]2[C@@H]3CCC4=CC(=O)C=C[C@]4(C)[C@@]3(F)[C@@H](O)C[C@@]21C,-0.234%
9,O=C(O)CNc1ccccc1,-0.495%
10,O=C(Nc1ccccc1)c1cc([N+](=O)[O-])ccc1Cl,-1.15%
11,C=CC(C)CCC=C(C)C (centres undefined),-0.219%
12,CC1=C(C)C(=O)C(CCCCC#CCCCC#CCO)=C(C)C1=O,-0.605%
13,CCCCCCCCC(=O)OCC(C)OC(=O)CCCCCCCC (centres undefined),-0.0315% [at 78.8 µM]
14,Cc1cc(C)n(CO)n1,-0.352%
15,OCCCO,-0.257% [at 78.8 µM]
16,CCCCOC(=O)CC#N,-0.0714% [at 78.8 µM]
17,CCN(CCCCOC(=O)c1ccc(OC)c(OC)c1)C(C)Cc1ccc(OC)cc1 (centres undefined),0.982%
18,C[C@H](CN1CCCC1)C(=O)c1ccc(C(F)(F)F)cc1,0.274%
19,CC(C)Oc1ccccc1O,-0.455%
20,FC1(F)C(F)(F)C(F)(F)C2(F)C(F)(C1(F)F)C(F)(F)C(F)(F)C1(F)C(F)(F)C(F)(F)C(F)(F)C(F)(F)C12F (centres undefined),-0.387%

row,Compound,activation
1,CCCCCCCCCCCCSC#N,-0.0297%
2,CNc1ccccc1,-0.537%
3,CC(C)(C(=O)O)c1ccc(C(O)CCCN2CCC(C(O)(c3ccccc3)c3ccccc3)CC2)cc1 (centres undefined),0.837%
4,CCCCC(CC)COCCC#N (centres undefined),1.75%
5,O=C1OC(=O)C2CC=CCC12 (centres undefined),0.103% [at 78.8 µM]
6,C=CCCC,-0.223% [at 78.8 µM]
7,C=C(C)C(=O)OCCCCCCCCCCOC(=O)C(=C)C,0.276%
8,CC(O)CN (centres undefined),-0.54%
9,COC(=O)C(C)(C)C,-0.711% [at 78.8 µM]
10,Nc1cccc2c(=O)[nH][nH]c(=O)c12,-0.269% [at 78.8 µM]
11,Cc1cc(N)n(-c2ccccc2)n1,-0.0143%
12,CC[C@H](NC(C)C)[C@H](O)c1ccc(O)c2[nH]c(=O)ccc12,-0.399%
13,CC(O)C(C)O (centres undefined),-0.0051% [at 78.8 µM]
14,NC(=O)c1ccccc1C(N)=O,-0.551% [at 78.8 µM]
15,O=Cc1ccc(Cl)c([N+](=O)[O-])c1,0.714%
16,O=C(OCCOCCOCCOC(=O)c1ccccc1)c1ccccc1,-0.905%
17,CCCN(C1CCN(C(=O)C2CCNCC2)CC1)[C@@H]1CCc2ccc(OC)cc2C1,-0.4%
18,CC1(C)CC(=O)CC(C)(C)N1,0.178%
19,CO[C@@H]1COCC[C@@H]1N[C@@H]1CC[C@@](C(=O)N2CCc3ncc(C(F)(F)F)cc3C2)(C(C)C)C1,-0.773%
